MCF10A rerep: DNA re-replication induction in MCF 10a cells; MCF 10A DNA re-replication, Hoechst nuclear intensity, 48 h; 350,000 tested, 2.9% active; AID 624296; Potency, µM (series often up to 46.1 µM), for the others: top-dose activity, positive = re-replication, most hits filed as activators; further: % of control where 0% means no effect; nearly all actives have a fitted effect of over 50% in size
HT1080 IDH1KD tx: HT-1080 IDH1 knockdown cell toxicity (counter line) | HT-1080 IDH1 knockdown viability, ATP luminescence, 48 h | Potency, µM (titrated, usually from 46.1 µM), for inactives: at the highest dose activity, negative = toxicity, usual class: cytotoxic | 360,000 tested, 2% active | AID 686971;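 further: 0% = DMSO wells and -100% = cell-free medium wells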
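HT-1080-IDH1KD cells (IDH1 knocked down), 750/well in RPMI with 5% FBS, treated with compound 48 h at 37 degrees C. Viability by CellTiter-Glo luminescence, normalised to DMSO and no-cell wells; concentration-response curves classed.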
SW480 rerep: induces DNA re-replication in SW480 colon adenocarcinoma cells. Potency, µM (highest dose often 46.1 µM), for the others: at the highest dose re-replication activation, most hits filed as activators. 340,000 tested, 1.8% active. SW480 DNA re-replication, Hoechst DNA content imaging, 48 h. AID 624297; further: % of control where 0% means no effect; nearly all actives have a fitted effect of over 55% in size
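SW480 cells exposed to compounds for 48 hr at 37 C, 5% CO2, then Hoechst-stained 40 min. Nuclear DNA content imaged by fluorescence scanning (405 nm excitation, 500-530 nm emission); re-replication scored as increased high-intensity nuclei.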
KB-V1 MDR tox: KB-V1 MDR subline cytotoxicity; KB-V1 MDR cells viability, CellTiter-Glo, 72 h; Potency, µM (titrated, usually from 46.1 µM), usual class: cytotoxic; 400,000 tested, 3.4% active; further: on the % scale 0 is the no-effect control and ±100 the full control effect; nearly all actives have a fitted effect of over 60% in size
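KB-V1 cells (P-gp-expressing MDR subline of KB-3-1) in phenol-red-free DMEM with 10% FBS were exposed to library compounds over a concentration series for 72 h at 37 degrees C. Viability read by CellTiter-Glo luminescence; concentration-effect curves fitted after normalization.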
HT1080-NT tox: kills 2HG-producing HT-1080-NT fibrosarcoma cells; HT-1080-NT fibrosarcoma viability, CellTiter-Glo ATP luminescence, 48 h; Potency, µM (highest dose often 46.1 µM), inactives show at the highest dose activity, negative = less viability, most hits filed as cytotoxic; 360,000 tested, 1.6% active;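 further: NT is the 2HG producing partner of a matched IDH1 knockdown line; 0% = DMSO-treated cells and -100% = media-only wells without cells; nearly all actives have a fitted effect of over 55% in size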
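750 cells/well, RPMI + 5% FBS; 2 h settle, compound pin-transfer, 48 h at 37 degrees C. CellTiter-Glo 10 min RT, luminescence. Normalized to DMSO and media-only wells.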
KB-3-1 tox: KB-3-1 parental cell cytotoxicity. Potency, µM (highest dose often 46.1 µM), usual class: cytotoxic. KB-3-1 viability, CellTiter-Glo ATP luminescence, 72 h. 400,000 tested, 1.4% active; further: on the % scale 0 is the no-effect control and ±100 the full control effect; nearly all actives have a fitted effect of over 60% in size
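Parental KB-3-1 viability, qHTS format: 72 h compound exposure, 37 °C; CellTiter-Glo; media-only wells and DMSO plates as controls; concentration-effect fits on corrected data.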
* = called active by the depositor; i = inactive; ? = inconclusive; nt = no result given; [ ] = remark or other dose. In the library only some 7.9% were active in any assay of this set; here they are far more common. The call rests on the fitted dose curve; in most records, active means well fitted curve in the direction sought with a large enough effect; inconclusive means small, poorly fitted or top-dose-only effect, or another doubt; inactive means no such curve, though single readings can be large; an effect the other way counts as inactive or inconclusive. Potency means the concentration at half of the fitted maximal effect.

SMILES	MCF10A rerep	HT1080 IDH1KD tx	SW480 rerep	KB-V1 MDR tox	HT1080-NT tox	KB-3-1 tox
Brc1ccc2[nH]c3c(N4CCc5ccccc5C4)ncnc3c2c1	?	23.1µM*	?	i	18.4µM*	i
COCCn1c(C2CCCCC2)nc2sc3ccccc3c(=O)c2c1=O	6.8%	3.0%	-1.2%	4.11µM*	?	i
CC(C)(C)c1cc(C(=O)Nc2ccccc2)ccn1	4.0%	-0.2%	-6.1%	20.6µM*	0.4%	i
CCC(CC)C(=O)N(C)c1c(C)nc2c(OCC=C(C)C)cccn12	nt	14.6µM*	nt	i	?	i
Cc1ccc(C)c(S(=O)(=O)N2CCN(C(=O)Cc3sc(C)nc3-c3ccc(F)cc3)CC2)c1	42.3%	-4.5%	2.2%	23.1µM*	-5.6%	?
Cc1ccccc1-c1noc(-c2ccccc2OCC(=O)Nc2cccc([N+](=O)[O-])c2)n1	nt	nt	nt	i	nt	i
Cc1ccc(Sc2c(CO)c(-c3ccccc3)nn2C)cc1	1.03µM*	1.16µM*	0.82µM*	?	0.731µM*	?
O=C(COC(=O)CNC(=O)c1ccc(Cl)cc1Cl)NC1CCCCCCC1	5.9%	-6.3%	2.0%	i	5.9%	i
c1cncc(CNc2ncnc3ccc(-c4ccoc4)cc23)c1	3.9%	nt	1.9%	i	nt	i
Cc1ccc2nc(N/N=C/c3ccccc3C#N)nc(-c3ccccc3)c2c1	13µM*	-6.0%	?	?	1.2%	i
COc1ccc(C(=O)C=CNNC(=O)c2ccc(Cl)cc2)cc1	5.8µM*	?	3.66µM*	?	-28.2%	?
FC(F)(F)c1cccc(Sc2cc(C(F)(F)F)nc(-c3ccccn3)n2)c1	-180.3%[0.0737 µM]	-10.1%	-11.2%	16.4µM*	-1.2%	?
Cc1cc(C)cc(OCC(=O)Nc2nc3c(s2)CC(C(C)(C)C)CC3)c1 (configuration not stated)	nt	nt	nt	i	nt	i
O=C(NCC1CCN(Cc2ccc(F)cc2)CC1)c1cc2ccc3cccnc3c2[nH]1	nt	nt	nt	i	nt	i
CCS(=O)(=O)c1nc2ccccc2n1CC(=O)Nc1ccccc1C(=O)OC	nt	nt	nt	i	nt	i
NC(c1csc(NC(=O)Nc2cccc(Cl)c2)n1)C1CCCCC1 (configuration not stated)	nt	18.4µM*	nt	i	18.4µM*	?
OC(c1cc(-c2ccc(C(F)(F)F)cc2)nc(C(F)(F)F)c1)C1CCCCN1 (configuration not stated)	23.1µM*	?	?	i	?	i
CC(=O)c1cccc(N=c2scc(-c3ccc(S(=O)(=O)N4CCOCC4)cc3)n2CCO)c1	-2.0%	-14.5%	-1.3%	5.8µM*	-13.6%	i
O=C(CCN1C(=O)C2C3C=CC(C4CC34)C2C1=O)Oc1cccc2cccnc12 (configuration not stated)	?	1.26µM*	?	i	2µM*	i
O=C(CCCO)NNc1c2ccccc2nc2ccccc12	-4.5%	1.2%	?	i	5.7%	i
Cc1ccc(NC(=O)CSCC(=O)N(C)CC(=O)Nc2cccc3ccccc23)cc1	7.6%	-11.0%	-23.0%	i	-5.3%	i
CCn1c(N)nc2c1c(=O)n(C)c(=O)n2C	3.4%	-1.2%	1.6%	i	1.3%	i
Cc1csc(CNc2ncnc3ccc(-c4ccc5c(c4)OCCO5)cc23)c1	?	nt	-2.7%	i	nt	?
Cn1c(=O)c2c(SCC(=O)NCC3CCCO3)nc(-c3cccc(F)c3)nc2n(C)c1=O (configuration not stated)	nt	nt	nt	i	nt	i
CCOC(=O)c1c(C)n(-c2ccc(C)cc2)c2ccc(OCC(O)CN3CCN(C)CC3)cc12 (configuration not stated)	?	18.4µM*	-20.6%	i	20.6µM*	?
SMILES	MCF10A rerep	HT1080 IDH1KD tx	SW480 rerep	KB-V1 MDR tox	HT1080-NT tox	KB-3-1 tox
O=C(c1ccsc1)N1CCCC(Nc2cccc(F)c2)C1 (configuration not stated)	-1.0%	0.2%	-4.9%	i	0.8%	i
NC(=O)c1ccccc1NC(=O)/C=C/c1c(Cl)cccc1Cl	?	?	?	4.11µM*	-28.2%	i
COc1ccc(C(=O)/C=C/c2cccc(OCc3ccccc3)c2)cc1CSCC(=O)O	11.6%	?	21.0%	?	-7.5%	?
COc1ccccc1OCCSc1nc2ccccc2n1CC(=O)N1CCOCC1	nt	nt	nt	i	nt	i
COc1ccc(S(=O)(=O)N2c3cc(C)ccc3OCC2C(C)(C)C)cc1 (configuration not stated)	2.59µM*	5.8µM*	5.8µM*	5.17µM*	5.8µM*	5.8µM*
CCOc1ccc(C2NC(=O)NC(C)=C2C(=O)OCc2ccccc2)cc1 (configuration not stated)	20.6µM*	?	?	?	?	?
CC1(C)Oc2ccc3ccc(=O)oc3c2/C(=C/Nc2ccc(O)cc2)C1=O	?	-19.0%	?	?	?	i
COc1ccc(C2c3[nH]c4ccccc4c3CCN2Cc2cccn2-c2ncccn2)cc1C (configuration not stated)	14.9%[9.22 µM]	23.1µM*	?	?	25.9µM*	?
c1ccc(Nc2cc(-c3ccccc3)nc3ncnn23)cc1	?	?	?	14.6µM*	-0.1%	i
COc1ccc(NC(=O)CC(C)c2ccccc2)cc1S(=O)(=O)N1CCOCC1 (configuration not stated)	10.6%	13.8%	-2.1%	i	-0.6%	i
Cn1nnnc1Sc1ncnc2scc(-c3cccs3)c12	10.3µM*	nt	?	?	nt	?
Cc1ccc(NC(=O)c2ccc(=O)[nH]n2)cc1S(=O)(=O)Nc1ccc(SC(F)F)cc1	-0.2%	-24.8%	15.9%	i	-23.8%	?
COc1ccc2cc3cc(C(=O)NC(C)C)oc3nc2c1	6.1%	2.9%	-3.1%	2.31µM*	9.4%	i
CC(c1ccccc1)C(NC(=O)OCC1c2ccccc2-c2ccccc21)C(=O)O (configuration not stated)	-4.5%	-13.2%	0.3%[9.22 µM]	i	-6.0%	i
CC(C)c1ccc(NC(=O)CSC2=Nc3ccccc3C3=NC(CC(=O)NCCc4ccccc4)C(=O)N23)cc1 (configuration not stated)	nt	nt	nt	i	nt	i
CCN(CC)c1nc(N)c(C#N)c(CC#N)c1C#N	?	1.9%	-25.8%	?	-4.3%	i
COc1ccc(-c2nc(-c3ccccc3)nc(N3CCN(C)CC3)c2C#N)cc1	10.8%	0.0%	-16.6%	?	4.5%	?
Cc1ccc(NC(=O)CN2C(=O)C(C)Oc3ccccc32)nc1 (configuration not stated)	2.3%	?	-4.1%	14.6µM*	7.7%	i
Cc1sc2nc(-c3cccnc3)nc(Cl)c2c1-c1ccccc1	20.6µM*	9.7%	0.5%	13µM*	11.0%	i
CCOC(=O)c1c(-c2ccccc2)oc2ccc(OCc3ccccc3Br)cc12	nt	nt	nt	i	nt	i
